About 8,600 (12%) of roughly 69,000 compounds showed an effect of 50% or more. Only a selection was taken, and strong results are over-represented in it overall.
Test system: Plasmodium berghei
Experiment: Screen against P. berghei liver stage (PbLuc), transformed with Luciferase, at 10uM
Format: functional, HepG2
Conditions: tested at 10 uM

Structure (SMILES) | INHIBITION
CC(=O)N1CCc2nc(-c3ccc(F)cc3)nc(NC(C)C)c2CC1 | 64.7%
CN1CCC(N(Cc2ccncc2)C(=O)COCC2CCCCO2)CC1 (centres undefined) | 17.2%
Cc1nc(C)n(CC2CCCN(Cc3cc(C#N)ccc3F)C2)n1 (centres undefined) | -2.53%
Cc1noc(C)c1-c1cccc(C2CCNCC2)n1 | 5.11%
COC[C@]12COC[C@H]1CN(S(=O)(=O)c1cccnc1)C2 | 33%
CN(C)C(=O)N1CCN(C(=O)c2ccccc2)CC2(CNC(=O)C2)C1 (centres undefined) | -0.804%
Cc1nc2c(c(NC(C)C)n1)CCN(Cc1cccnc1)CC2 | 49.7%
Cc1cc(C)c(CNc2ncnc3ccccc23)c(=O)[nH]1 | 14.7%
CS(=O)(=O)c1cccc(C(=O)NCC2(c3ccccc3)CC2)c1 | 86.8%
Cc1cccc(C(=O)N2CCC3(CC2)CC(c2cnn(C)c2)CO3)c1 (centres undefined) | 69.5%
N#Cc1cccc(C(=O)N2CC[C@H]3[C@H]2CCN3CC2CC2)c1 | 12.4%
CSc1nccc(N2CCC3(CCCN(Cc4ccc(F)cc4)C3)C2)n1 (centres undefined) | 85.2%
Cc1ccc(C(=O)N2C[C@H](OCc3cccnc3)[C@H]3COC[C@H]32)cn1 | 25.3%
CCOCCNCc1cc(O)c2cc(C)ccc2n1 | 53.3%
Cc1cc(NCc2cc3n(n2)CCCN(S(C)(=O)=O)C3)ncn1 | -9.86%
COCCC(=O)N1CCN(CC2CC2)c2nc(C)ccc2C1 | -7.24%
Cc1nccc(N[C@H]2CN(CCS(C)(=O)=O)C[C@@H]2C2CC2)n1 | 39.3%
CS(=O)(=O)N1CCN(c2ccnc(N3CCCCC3)n2)CC1 | 58.5%
Cc1cc(C(=O)N[C@H](C)c2onc(C)c2C(=O)O)c(C)o1 | -12.2%
COc1nn(C)c2c1CCCN(C(=O)c1ccc3c(c1)OCO3)C2 | 20.9%
CCNc1cc2c(nn1)CCN(C(=O)c1ccc(C(N)=O)cc1)C2 | 41.65%
Cn1nnc2c(sc3nc(N4CCOCC4)c4c(c32)CCC4)c1=O | 13.8%

Structure (SMILES) | INHIBITION
Cc1cc(C)n(CC2CN(Cc3noc(C)n3)CCO2)n1 (centres undefined) | 5.7%
CCOCC(O)CN1CCN(C(=O)c2ccsc2)CC1 (centres undefined) | 43.4%
COc1ccc2c(c1)C(=O)NC1(CC2)CCN(Cc2ccccc2)C1 (centres undefined) | 41.3%
CC(C)COCC1CN(C(=O)c2cscn2)Cc2ncn(C)c21 (centres undefined) | 34.9%
c1ccc2c(NC3CCc4ncnn4C3)ncnc2c1 (centres undefined) | 63.8%
OC(CNCc1nnc2ccccn12)c1ccc2c(c1)OCO2 (centres undefined) | -10.8%
COCC(=O)N1CC[C@@H]2O[C@H](COCc3ccncc3)CC[C@@H]21 | 33.5%
CCn1cc(S(=O)(=O)N2CCC(C)CC2)c(C)n1 | 4.35%
c1coc(CN2CCc3onc(Cn4cccc4)c3C2)c1 | 20.1%
CCc1nc(C)sc1CN1CC[C@@](O)(C2CCOCC2)[C@H](C)C1 | -10.9%
COC(=O)c1cccc(C(=O)N2CCN(c3ccc(Cl)cc3)CC2)n1 | -18.3%
CC(c1ccccn1)N(C)Cc1ccc(CCC(C)(C)O)cc1 (centres undefined) | 36.6%
Cc1cccc(S(=O)(=O)N2C[C@@H]3C[C@H](C(=O)NCC(C)C)[C@H](C2)O3)c1 | 45.2%
Cc1ccc2c(c1)C1(CCN(C(N)=O)CC1)CN2CC1CC1 | 44.8%
Cc1cc(NC(=O)CN2CCOC(Cn3nc(C)cc3C)C2)n(C)n1 (centres undefined) | 56%
CN(C)c1cc(C(=O)NC2(c3cccc(F)c3)CCOCC2)ccn1 | 27.5%
O=C(C1=CCCC1)N1C[C@H]2CCC[C@@]2(COCc2ccncc2)C1 | 47.9%
CNC1CCC2(CC1)CNC(=O)c1cc(C)ccc1O2 (centres undefined) | -16.5%
Cc1ccsc1C(=O)Nc1cnn(CC(=O)NC2CCCC2)c1 | -4.63%
COc1cc(NC(=O)N(C)C(C2CC2)C2CC2)ncn1 | 88.4%
CCOC(=O)C1CCN(C(=O)CN2CCCC2c2ccsc2)CC1 (centres undefined) | 54.6%
O=C(NCc1nccn1CCc1ccccc1)NCC1CCC1 | 44.5%

Structure (SMILES) | INHIBITION
Cc1cnc(N2C[C@@H]3CN(Cc4ccco4)CCC[C@]3(C(=O)O)C2)nc1 | 15.3%
CC(C)COCC(NC(=O)c1cnccn1)c1ccco1 (centres undefined) | -26.6%
CNC(=O)c1cc2c(nc1NCC(C)C)CCN(c1ccncn1)CC2 | -38.7%
CNC(=O)C1(CCCc2ccccn2)CCN1Cc1coc(C)n1 (centres undefined) | 9.05%
O=C(Cn1ccc2ccc(F)cc21)NCc1ccc(C(=O)O)cc1 | 6%
Cn1cc(NC(=O)CNC(=O)N2CCN(c3ccc(F)cc3)CC2)cn1 | 9.55%
Cc1oncc1C(=O)N1CC[C@H]2C[C@H](c3ccncn3)O[C@@H]2C1 | 11.3%
Cc1n[nH]c(C)c1CCc1nc(C2CC2)n[nH]1 | 50.7%
Cc1ccccc1CSc1nc(N)cc(N2CC[C@@H](O)C2)n1 | 42.1%
CNc1ccc(Cl)cc1C(=O)N1CCC(Cn2cc(CN)nn2)CC1 | 21.2%
Cc1ccccc1C(NC(=O)NCC1(O)CCC1)C1CC1 (centres undefined) | -15.9%
Cc1nn(C)c(N(C)C)c1CNCCCNS(C)(=O)=O | -66.8%
O=C(c1cc2ccccc2[nH]1)N1CCCCC1Cn1cccn1 (centres undefined) | 48.1%
Cc1cccc(CN2C[C@@H]3CN(C(=O)[C@H]4CCCO4)C[C@@H]3C2=O)c1 | 58.2%
Cn1ccnc1CN1CCCN(C(=O)c2ccc3[nH]cnc3c2)CC1 | 21%
O=C(CCn1cncn1)NC1CCc2nccn2C1 (centres undefined) | -3.7%
Cc1ccc(CN2CC[C@H]3[C@@H]2CCC(=O)N3CCN2CCCC2)s1 | 32.4%
Cc1nn(C(C)C)c2cn(CC(=O)NC3CCSCC3)nc12 | -3.83%
CCc1c(C)sc2c1c(N)nc(=O)n2CCN1CCOCC1 | -39.7%
COc1ccc(-c2nc(CN3CCCS3(=O)=O)co2)cc1 | -91.4%
c1cc(OCc2ccc3c(c2)OCCO3)ccc1CNC1CC1 | 25.3%
CCn1ncnc1C1CC(=O)NCc2nc(N)sc21 (centres undefined) | 19.7%

Structure (SMILES) | INHIBITION
CC(C)c1nn(C)c(Cl)c1CNCC(O)c1cccc(F)c1 (centres undefined) | 42%
CN(C)C(=O)c1nc(-c2ccc(S(C)(=O)=O)cc2)c2ccccn12 | 17.6%
O=C(CCNC(=O)c1ccoc1)Nc1ccccc1F | 21.9%
Cc1ccsc1CN(Cc1cccnc1)C1CC(C)(C)NC(C)(C)C1 | 33.7%
O=C(NC1CCc2ccccc2C1)C1CCN(Cc2ccco2)CC1 (centres undefined) | 31%
c1cnc(N2CCO[C@H]3CN(CC4CCC4)C[C@H]32)cn1 | 62%
O[C@H]1[C@H](NCCc2ccccn2)c2ccccc2C12CCNCC2 | 28.7%
CCOc1ccccc1CNCC1CCN(CC(C)O)CC1 (centres undefined) | 28.7%
O=C1CC(c2cccnc2)C2(CCN(C(=O)c3ccncc3)CC2)N1 (centres undefined) | 33.5%
NS(=O)(=O)c1cc(C(=O)N2CCCCC2)cs1 | 30.7%
O=C([C@@H]1CCCN1c1nccc(Nc2ccccc2)n1)N1CCCCC1 | 78.7%
CN1CCN(Cc2noc(CC3CCc4ccccc43)n2)CC1 (centres undefined) | 42.1%
CNC(=O)NC(=O)CN1CCC(c2c[nH]c3ccc(OC)cc23)CC1 | 15.1%
CCC(=O)N1CCC2(C=C(C(=O)N(C)C)c3ccccc32)CC1 | 53%
CCc1nc(C2CCCN2CC(=O)NCCc2ccsc2)no1 (centres undefined) | 25.6%
Cn1cc(C2CCCN2CCCn2c(=O)oc3ccccc32)cn1 (centres undefined) | 1.84%
CCS(=O)(=O)N1CCc2ccc(NC(=O)Nc3ccccc3C)cc21 | 34.5%
CCn1nc(C)cc1NC(=O)CCn1nc(C)c2ccccc21 | 20.9%
CN(Cc1ccco1)C[C@H]1OC[C@@H]2CCN(Cc3ccccn3)C[C@@H]21 | -14.7%
CCN1CCN(c2ccc(C(=O)NCCOC)cc2F)CC1 | 76.7%
CCC(CC)c1nnc(NC(=O)N2CCCC(NC(C)=O)C2)s1 (centres undefined) | 52%
CNC(=O)c1nc(CC(=O)Nc2cccc(C(F)(F)F)c2)no1 | -2.61%

Structure (SMILES) | INHIBITION
CCC(C)N1C(=O)c2ccc(C(=O)NCCc3c[nH]cn3)cc2C1=O (centres undefined) | 53.2%
CCNc1ccnc(N2Cc3cnn(Cc4ccc(F)cc4)c3C2)n1 | 78.4%
CCCC(NC(=O)c1cc(C)ccc1C)c1nnn[nH]1 (centres undefined) | 16.6%
Cc1cn2c(n1)CCC(NC(=O)c1cncnc1C)C2 (centres undefined) | -0.219%
Cc1ncsc1C(=O)N1CCCC(c2cc(C(F)F)n3ncnc3n2)C1 (centres undefined) | 5.11%
Cc1ccc(CN2CCn3c(COc4cccnc4)cnc3C2C)o1 (centres undefined) | 25.8%
CCc1ccsc1C(=O)N1CCCN(Cc2nccn2CC)CC1 | 30.65%
NC(=O)NC(=O)CN1CCN(c2nccs2)CC1 | 24%
CC(C)c1cccc(N2CCCC3(CCC(=O)N(C4CC4)C3)C2)n1 (centres undefined) | 50.5%
Cc1nc[nH]c1-c1c(-c2ccccc2)ncn1C1CCNC1 (centres undefined) | 31.3%
Cn1cc(C(=O)Nc2cc(F)ccc2OCC2CCCO2)ccc1=O (centres undefined) | 13.6%
COc1cc(OC)cc(C(=O)NCc2nn(C)c3c2COCC3)c1 | 24.2%
CCCOc1c(CNC2CCSC2)cccc1OC (centres undefined) | 4.87%
O=C(O)Cn1nc(C2CC2)c2c(-c3cccs3)ccnc21 | 11.6%
CN(Cc1ccco1)[C@@H]1CN(Cc2cnn(C)c2)[C@@H]2CCCO[C@H]12 | 38.1%
OCCCc1nncn1-c1cccc(C(F)(F)F)c1 | 33.4%
CC(C)c1nnc(CN2CCN(C(C)c3nc(C4CC4)no3)CC2)o1 (centres undefined) | 33.3%
Cc1csc(C(=O)N2CC(S(=O)(=O)C3CCCCC3)C2)c1 | 75.2%
c1ccc(CN2CCN3C[C@H](Oc4cccnc4)C[C@H]3C2)nc1 | 41.2%
CC1CN(CC(=O)NCc2ccccc2)CCN1Cc1nccn1C (centres undefined) | 22.93%
COCCNC(=O)NC1CCN(c2cnn(C)c2)C1 (centres undefined) | 16%

— ChEMBL document CHEMBL4513216, “Probing the Open Global Health Chemical Diversity Library for Multistage-Active Starting Points for Next-Generation Antimalarials” (ACS Infect Dis, 2020)
